High-throughput results deposited in PubChem BioAssay by National Center for Advancing Translational Sciences (NCATS).
Sampled rows, rich in hits. Any-hit rate of the full collection: about 12%.
MARV entry inh – inhibitors of Marburg virus binding or cell entry | Marburg virus pseudotyped entry inhibition, cell reporter | hit rate 1.8% among 300,000 | Potency, µM (top dose mostly 37.8 µM), for inactives: at the top dose activity change, negative = inhibition, hits mostly inhibitors; calls by dose curve; tested in HEK293 cells; note: potency is the fitted concentration of half-maximal effect; % is set by controls: 0 for no effect and ±100 for the full control effect
CHX counter – counter-screen hit for Shiga toxin inhibitors, cycloheximide. cell reporter, cycloheximide protein synthesis inhibition counterscreen. max response, %. hit rate 12% among 300,000; in the data active = max response mostly above about 13%, no sharp cut-off; inactive = mostly below about 14%; note: read at 38.3 µM for the half of the compounds with a filed dose; 0% is about no effect
Shiga toxin inh – Shiga toxin inhibition. inhibition, % at 38.7 µM. hit rate 9.2% among 290,000. Vero cells, Shiga toxin protein synthesis inhibition reporter; in the data active = inhibition mostly above about 28%, no sharp cut-off; inactive = mostly below about 43%; note: 0% is about no effect
LASV entry inh – inhibitors of Lassa virus binding or cell entry | Lassa virus pseudotype entry inhibition, cell reporter | Potency, µM (highest dose often 37.9 µM), for inactives: at the top dose activity change, negative = inhibition, actives largely listed as inhibitors | hit rate 1.2% among 300,000; calls by dose curve; tested in HEK293 cells; note: potency is the fitted concentration of half-maximal effect; % is set by controls: 0 for no effect and ±100 for the full control effect; nearly all actives have a fitted effect of over 50% in size
* hit, by the source's call; ? = inconclusive; . = no result shown; ! = a repeat was not active; [ ] = another dose, or the depositor's remark.

SMILES	MARV entry inh	CHX counter	Shiga toxin inh	LASV entry inh
COCCn1c(=S)[nH]c2cc(C(=O)N3CCCC(C)C3)ccc2c1=O (centres undefined)	.	-3.1	-4.2	.
Cc1c(S(=O)(=O)NC2CCCCCC2)c(=O)n(C)c(=O)n1C	5.1%	.	.	-2.8%
COc1ccc(N/N=C(\C=N\O)C(=O)c2ccc(OC)cc2)cc1	?	-1.2	1.6	2.82µM*
COc1cccc(N2CCN(C3=NS(=O)(=O)C(c4ccc(C)cc4)=C3C)CC2)c1	?	.	.	28.7%[46.1 µM]
Cc1ccc2cc3cc(C(=O)NC4CC4)oc3nc2c1	.	26.4*	30.4	.
Cc1cccn2c(=O)c3cc(C(=O)NCCN4CCOCC4)c(=N)n(CCN4CCOCC4)c3nc12	?	-3.9	-6.3	-0.9%
O=C(NC1CCCC1)c1cc2cc(Br)ccc2o1	-6.1%[46.1 µM]	51.3*	92.5*	-24.4%[46.1 µM]
O=C(c1cc(-c2cccc(Cl)c2)on1)N1CCN(c2ccc(F)cc2)CC1	-23.7%[46.1 µM]	-2.9	-18.9	-24.5%[46.1 µM]
COc1cc(OC)c(NC(=O)CCCn2nc(C)c3sc4ccccc4c3c2=O)cc1Cl	3.16µM*	.	.	?
NS(=O)(=O)c1ccc(NC(=O)COc2ccc(C(=O)c3ccc(F)cc3)cc2)cc1	.	-6.6	19.9	.
O=C(O)C1C2CCC(O2)C1C(=O)Nc1ccc(OC(F)F)cc1 (centres undefined)	?	-1.9	-16.7	-26.1%[46.1 µM]
O=C(/C=C/c1ccco1)Nc1ccc(Cl)c(S(=O)(=O)N2CCOCC2)c1	.	19.9*	74.1*	.
O=C(CSc1nnc(Cc2ccccc2)o1)c1cc(F)ccc1F	.	13.4	21.6	.
O=C(COC(=O)c1ccco1)Nc1nc2ccccc2s1	?	21.5*	32.2	9.3%
Cc1ccc2c(c1)CCCN2C(=O)CSc1ccccc1	.	11.5*	52.6	.
CCOC(=O)C(C(=O)NCc1ccc(F)cc1)c1ncc(C(F)(F)F)cc1Cl (centres undefined)	?	16.8*	11.7	-6.8%
O=C(CCN1C(=O)c2cccc3cccc(c23)C1=O)N1CCOCC1	?	26.1*	94.3*	.
CCCCn1cnc2cc(NCc3cccc(OC)c3O)ccc21	-2.0%	18.8*	103.1*	-14.5%
C=C(CCN1C=C(C(=O)OCC)C(c2ccccc2)NC1=O)c1ccc(Cl)cc1 (centres undefined)	14.3%[14.2 µM]	.	.	.
CCOc1ccc(N2CC(C(=O)Nc3ccc(S(=O)(=O)Nc4nccs4)cc3)CC2=O)cc1 (centres undefined)	-13.6%[46.1 µM]	-12.7	-5.9	.
CCOc1ccc(Nc2oc(-c3ccc(Cl)cc3)nc2C#N)cc1	7.3µM*	9.8*	33.8	16.4µM*
O=C(/C=C/c1cccc(Cl)c1)N1CCC(Cc2ccccc2)CC1	?	12.0*	53.6*	0.5%
CCOC(=O)Cc1nc(-c2ccc(Cl)cc2)n[nH]1	17.1%[46.1 µM]	25.8*	38.3	?
CCOC(=O)c1cnc2ccccc2c1Nc1ccc2c(c1)OCCO2	-29.1%	109.6*	154.4*	-25.5%
COc1ccc(CCNC(=O)C2CCN(C(=O)c3ccccc3)CC2)cc1	.	1.8	3.5	.
SMILES	MARV entry inh	CHX counter	Shiga toxin inh	LASV entry inh
N=c1c(C(=O)NCCc2ccccc2)cc2c(=O)n3ccccc3nc2n1CCCN1CCOCC1	7.08µM*	-4.5	-4.7	?
O=C(NCc1cc(F)ccc1F)C1CCC(=O)N(C2CCCCCC2)C1 (centres undefined)	11.3%[46.1 µM]	34.8*	86.0*	21.7%[46.1 µM]
CC(=O)C1=C(c2ccccc2)NC(=O)NC1c1ccccc1 (centres undefined)	.	1.2	-3.6	.
COc1c(C)cc(S(=O)(=O)NCCN2CCOCC2)c(C)c1C	3.6%[46.1 µM]	-2.2	-3.3	-15.7%[46.1 µM]
CN(C)S(=O)(=O)c1ccc(NC=O)cc1	?	-0.5	-5.4	-1.0%
Cc1c(C(=O)NCCc2ccc3c(c2)OCCO3)oc2ccccc12	-3.5%	1.2	6.6	18.7%
CCOc1ccc(NC(=O)CCSc2ccc3ccccc3n2)cc1	-20.4%	14.7*	15.1	?
COc1ccc(Cl)cc1NC(=O)CNC(c1ccccc1)c1ccccc1	?	3.3	14.0	2.51µM*
CN(C)c1ccc(-c2ccccc2)nn1	5.7%[46.1 µM]	32.2*	94.5*	?
CC(C)C1CC(CCNCc2ccc3c(c2)OCO3)(c2ccccc2)CCO1 (centres undefined)	10µM*	-1.9	-6.5	?
Cc1cc(C)nc(NC(=S)NC(=O)c2ccccc2)n1	6.9%	2.1	18.0	21.3%
C/C(=N\NC(=O)c1ccc(OC2OCCOC2Oc2ccc(C(=O)N/N=C(\C)c3ccncc3)cc2)cc1)c1ccncc1 (centres undefined)	.	-2.8	-7.3	.
COc1ccccc1NC(=O)C1CC(C)OC1=O (centres undefined)	11.3%[46.1 µM]	.	.	-11.3%[46.1 µM]
Cc1nc(-c2ccc(C(=O)NCCO)cc2)cs1	10.2%[46.1 µM]	37.3*	40.5	10.6%
O=C(c1ccc(F)cc1)C1CCN(CCn2c(=O)[nH]c3ccccc3c2=O)CC1	.	-3.7	-3.6	.
COc1ccc(CNC(=O)/C=C/c2ccc3[nH]cc(CCN(C)C)c3c2)cc1	35.5µM*!	-7.5	-8.1	-13.6%
COc1ccccc1NC(=O)Nc1ccc2c(c1)CCC2	.	52.8*	65.0*	.
CN1CCC(=O)N(CCSc2ccc(Br)cc2)CC1	.	20.8*!	49.7*!	.
Cc1ccc(O)c(/C=N/NC(=O)CN2CCCC2)c1	.	-1.6	26.0	.
Nc1nc(SCc2ccccc2[N+](=O)[O-])c2ncn(Cc3ccccc3)c2n1	?	.	.	-12.7%[46.1 µM]
N#Cc1ccc(S(=O)(=O)NC2CCN(Cc3ccccc3)CC2)cc1	-11.1%[46.1 µM]	1.0	-7.1	-0.3%[46.1 µM]
Cc1ccc(CNC(=O)C2CCN(C(=O)Nc3ccccc3)CC2)cc1	19.7%[46.1 µM]	7.8	8.8	9.8%
Cc1onc(-c2ccccc2)c1C(=O)Nc1nc(-c2ccccc2)cs1	?	30.5*	95.6*	?
Cc1ccsc1C(=O)Nc1nc2ccccc2[nH]1	.	27.8*	74.6*	.
Cc1ccc(OCc2cc(C(=O)N3CCCC(O)C3)no2)cn1 (centres undefined)	.	19.8*	23.1*	.
SMILES	MARV entry inh	CHX counter	Shiga toxin inh	LASV entry inh
CN1CCN(C(=O)c2cccc(COc3cc(Cl)ccc3Cl)c2)CC1	?	48.0*	102.6*	29.1%
CCOc1ccc(N2CC(NC(=O)Cc3ccccc3)CC2=O)cc1 (centres undefined)	.	.	.	-5.7%[46.1 µM]
Cc1c(O[C@@H]2O[C@H](CO)[C@@H](O)[C@H](O)[C@H]2O)ccc2c1oc(=O)c1ccccc12	.	15.3*	47.9	.
Cc1ccc(OCc2cc(C(=O)N(C)Cc3cnn(-c4ccccc4C)c3)no2)cn1	?	20.0*	34.9	7.94µM*
O=C(/C=C/c1cccc([N+](=O)[O-])c1)c1ccco1	.	-1.4	12.0	.
O=C(NC(=S)NCCc1ccccc1)c1ccccc1F	-29.5%[46.1 µM]	41.1*	94.4*	-12.8%[46.1 µM]
Cc1c(N=C2NC(=O)/C(=C/c3ccc(O)cc3)S2)c(=O)n(-c2ccccc2)n1C	?	3.8	45.2	?
O=C(Nc1nc2ccccc2[nH]1)c1cc2ccccc2o1	?	34.6*	54.1*	-25.3%[46.1 µM]
Cc1c(NC(=O)CSc2nc(N)cc(N)n2)c(=O)n(-c2ccccc2)n1C	-8.9%	.	.	-0.3%
Cc1cc(C)c(S(=O)(=O)c2ccccc2)c(N2CCOCC2)n1	?	-3.6	-9.8	1.5%[46.1 µM]
CCOc1ccc(C(=O)Nc2ccc3nc(SCC(=O)N(C)c4ccccc4)sc3c2)cc1	?	.	.	-38.0%[46.1 µM]
Cc1cc(C)n(-c2ccc(C(=O)Nc3ccc4c(c3)OCCO4)cc2)n1	-25.8%	45.4*	100.0*	3.7%
O=C(Nc1ccc([N+](=O)[O-])cc1)Nc1ccc(OC(F)F)c(Cl)c1	?	-5.8	-9.2	14.6µM*
CCNC(=O)CCSc1nnc(-c2ccc(O)cc2)o1	9.5%[46.1 µM]	.	.	2.6%[46.1 µM]
O=C(CN(Cc1ccc(F)cc1)C(=O)CCC(=O)Nc1nccs1)NCc1ccccc1	?	-6.4	4.1	.
CCn1nc(C(=O)OCC(=O)c2cc(C)n(Cc3cccs3)c2C)c2ccccc2c1=O	?	72.4*	65.5*	6.3%
O=C(Nc1ccccc1)c1cc2ccccc2o1	?	26.1	45.2*	10µM*
